Structures can show the parent of a compound that is named as a salt.
Test system: Drosophila S2 cl14 SmoIP sensor cells
Assay: normalized SmoIP GFP fluorescence (untreated unstimulated = 0%, untreated Hh-stimulated = 100%); higher = more Smo activation sensor fluorescence
Settings: compound concentration: 2 uM, 24 h
[1] = stimulation: Hh conditioned medium (+Hh)
[2] = stimulation: mock conditioned medium (-Hh)
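Further: flow cytometry read-out as median GFP intensity of gated cells, compounds added 30 min before Hh-conditioned or mock medium, mock-treated cells serving as unstimulated baseline.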

| SMILES | normalized SmoIP GFP fluorescence [1] [%] | normalized SmoIP GFP fluorescence [2] [%] |
| --- | --- | --- |
| CC(C)NCC(O)c1ccc(O)c(O)c1 (centres undefined) [Isoprenaline-hydrochloride] | 141 | -14.1 |
| CC(C)C[C@H](NC(=O)CNC(=O)c1cc(Cl)ccc1Cl)B1OC(=O)C(CC(=O)O)(CC(=O)O)O1 | 157 | 31 |
| NC(=O)c1ccc(-c2nc(-c3ccccn3)c(-c3ccc4c(c3)OCO4)[nH]2)cc1 | 130 | -2.96 |
| Oc1cc(O)c(Cl)cn1 [gimeracil] | 107 | -6.97 |
| COc1cc2ncnc(Nc3cccc(Cl)c3)c2cc1OC [ag-1478-tyrphostin-ag-1478] | 157 | -12.9 |
| C[C@@H]1CCN(C(=O)CC#N)C[C@@H]1N(C)c1ncnc2[nH]ccc12 | 105 | -0.889 |
| CN1CCC(CNc2ccc3ncc(-c4cccc(OC(F)(F)F)c4)n3n2)CC1 | 122 | 5.38 |
| COc1cc(-c2ncn(/C=C\C(=O)OC(C)C)n2)cc(C(F)(F)F)c1 | 98.3 | -0.889 |
| Cn1nnc2c(C(N)=O)ncn2c1=O [Methazolastone] | 110 | 3.18 |
| CCC1=C(C)CN(C(=O)NCCc2ccc(S(=O)(=O)NC(=O)N[C@H]3CC[C@H](C)CC3)cc2)C1=O [Glimepiride] | 94.8 | 3.18 |
| CC(=O)O[C@]1(C(C)=O)CC[C@H]2[C@@H]3C=C(C)C4=CC(=O)CC[C@]4(C)[C@H]3CC[C@@]21C [Megestrol-Acetate] | 106 | -0.804 |
| FC(F)(F)c1ccc(/C=C/c2nc(COc3ccc(CCCCn4ccnn4)cc3)co2)cc1 [Mubritinib-TAK-165] | 149 | -0.747 |
